The source of these data is PubChem BioAssay (Tox21).

Results filed as inconclusive are left out. Where a call stands in place of a potency, no number is given. Activity calls are given as the source filed them. Calls come from the whole dose curve; as a rule, active = well fitted cell-killing curve with a large enough effect in the repeat runs; inconclusive = weak or mixed curves; inactive = flat fitted curve, though single readings scatter.
Potency is the fitted concentration of half-maximal effect.

A short description of this experiment: qHTS assay to identify small molecule antagonists of the estrogen related receptor (ERR) signaling pathway from Tox21 library - cell viability counter screen (AID 1224834). Note: nearly all actives have a fitted effect of over 30% in size. As to conditions: ERR reporter cells viability, CellTiter-Fluor, 17.5 h; series mostly up to 92.4 µM. An excerpt:
National Center for Advancing Translational Sciences [NCATS]
NIH Chemical Genomics Center [NCGC]
U.S. Environmental Protection Agency [EPA]
National Institutes of Environmental Health Sciences [NIEHS]
National Toxicology Program [NTP]
U.S. Food and Drug Administration [FDA]
Estrogen related receptors (ERRs), the first orphan nuclear receptors discovered, play an important role in the control of cellular energy metabolism. ERRs are required for high-energy production in response to the environmental challenges. ERR-alpha was also identified as an adverse marker for breast cancer progression; ERR-alpha-positive tumors have a poor prognosis. To screen and to identify environmental compounds that perturb the ERR signaling pathways could provide valuable information for potential therapeutic or preventive measures in the treatment of metabolic disease. To differentiate true ERR antagonists or agonist from cytotoxic substances, the assay is multiplexed with cell viability assay.
Tox21 Assay Protocol Summary:
The ERR cells were dispensed at 2,000 cells/5 ul/well in 1536-well white plates using a Multidrop dispenser. After the assay plates were incubated at a 37 C/5% CO2 incubator for 6 hours, 23 nL of compounds dissolved in DMSO, positive and negative controls or DMSO only was transferred to the assay plate by a pin tool. The plates were incubated at 37 C for 17.5 hours. 1 ul/well of CellTiter-Fluor reagent was added into the assay plates using a Flying Reagent Dispenser. After 30-minute incubation at 37 C/5% CO2, the fluorescence intensity in the plates was measured using a ViewLux plate reader.
(In general: Quantitative high-throughput screening tests each substance at several concentrations.)
As for `CC(C)(C)C(=O)C(Oc1ccc(Cl)cc1)n1cncn1` (stereo not given), the Potency entry was “inactive”.

As for `Cc1cccc(C#N)c1`, the Potency entry is “inactive”.

For `c1cc2c(c(N3CCNCC3)c1)OCCO2`, the Potency result was “inactive”.

As for `CCCCN(CCCCO)N=O`, the Potency result is “inactive”.

`CNC(=O)Oc1ccc(N(C)C)c(C)c1`: the Potency entry was “inactive”.

Consider `O=C1OC(=O)C2C1C1(Cl)C(Cl)=C(Cl)C2(Cl)C1(Cl)Cl` (stereo not given), for which the Potency result was “inactive”.

In the case of `O=C1CN2CCOC2(c2ccccc2Cl)c2cc(Cl)ccc2N1` (stereo not given), the Potency entry is “inactive”.

Take `CCOC(=O)C(c1c(O)c2ccccc2oc1=O)c1c(O)c2ccccc2oc1=O`: the Potency entry is “inactive”.

As for `Cc1cc(C)c(C(=O)P(=O)(C(=O)c2c(C)cc(C)cc2C)c2ccccc2)c(C)c1`, the Potency result is “inactive”.

As for `CS(=O)(=O)c1cc(C(F)(F)F)ccc1C(=O)c1cnoc1C1CC1`, the Potency result was “inactive”.

Turning to `CN(N=O)C(N)=O`, the Potency result is “inactive”.

In the case of `[Cl][Sn]([Cl])([Cl])[Cl]`, the Potency entry was “inactive”.

For the compound `CC(C)CC#N`, the Potency result is “inactive”.

As for `O=[N+]([O-])c1ccc2c3c(cccc13)CC2`, the Potency entry was “inactive”.

With `CCCCOC(=O)c1ccccc1C(=O)O`, the Potency entry is “inactive”.

On to `O=C(Nc1ccccc1)c1ccccc1I`, for which the Potency result is “inactive”.

On to `C=CCC1=C(C)[C@@H](OC(=O)[C@@H]2[C@@H](C=C(C)C)C2(C)C)CC1=O`, for which the Potency is 54.5 µM (active).

`CCC(C)n1c(=O)[nH]c(C)c(Br)c1=O` (stereo not given): the Potency entry is “inactive”.

For the compound `CNC(=O)N(C)c1nc2ccccc2s1`, the Potency result was “inactive”.

As to `O=C(N[C@H]1CN2CCC1CC2)c1cc2ccoc2cn1`, the Potency entry was “inactive”.

For the compound `CCC/C(=N\OCC)C1=C(O)CC(CC(C)SCC)CC1=O` (stereo not given), the Potency entry is “inactive”.

Regarding `C=C(C)[C@@H]1CC=C(C=O)CC1`, the Potency entry is “inactive”.

On to `Fc1cc(Br)ccc1CBr`, for which the Potency entry was “inactive”.

As for `CNC(=O)Oc1c(C(C)(C)C)cc(C)cc1C(C)(C)C`, the Potency entry was “inactive”.

With `O=NN1CCCCC1`, the Potency entry is “inactive”.

Take `Clc1ccccc1N1CCNCC1`: the Potency entry was “inactive”.

With `N#CCNCC#N`, the Potency entry was “inactive”.

In the case of `CCN(CC)C(C)C(=O)c1ccccc1` (stereo not given), the Potency entry is “inactive”.

Regarding `O=[N+]([O-])c1cc(Cl)c(Cl)c(Cl)c1`, the Potency entry is “inactive”.

Turning to `N#CCBr`, the Potency entry was “inactive”.

For the compound `O=C(O)c1ccc2[nH]cc(CCCCN3CC=C(c4ccccc4)CC3)c2c1`, the Potency result is “inactive”.

For the compound `CC1CCCCC1NC(=O)Nc1ccccc1` (stereo not given), the Potency result is “inactive”.

As for `O=CNC(N1CCN(C(NC=O)C(Cl)(Cl)Cl)CC1)C(Cl)(Cl)Cl` (stereo not given), the Potency result was “inactive”.

Consider `COc1cc(OC)nc(Oc2cccc(Oc3nc(OC)cc(OC)n3)c2C(=O)O)n1`, for which the Potency entry is “inactive”.

Regarding `O=C1CN=C(c2ccccc2)c2cc([N+](=O)[O-])ccc2N1`, the Potency result is “inactive”.

Turning to `CCC(=O)C(CCN(C)C)(c1ccccc1)c1ccccc1`, the Potency result was “inactive”.

As to `C[C@]1(O)CC[C@H]2[C@@H]3CCC4=CC(=O)CC[C@]4(C)[C@@]3(F)[C@@H](O)C[C@@]21C`, the Potency result is “inactive”.

In the case of `Nc1cc2c3c(c1)C(c1ccccc1)=N[C@@H](NC(=O)c1cccnc1)C(=O)N3CC2`, the Potency result was “inactive”.

Take `CCOP(=O)(N=C1SCCS1)OCC`: the Potency entry is “inactive”.

Take `O=C(O)C(Br)CBr` (stereo not given): the Potency result was “inactive”.
